The entries come from a sample that favours the strongest signals as a whole.
Assays:
Experiment in all cases: glycan array binding signal (z-score within array); higher = stronger binding
Details in all cases: glycan notation: IUPAC condensed, linker removed
[1] = molecular target: Fuc(a1-2)Gal(b1-3)GalNAc
In short: (§1)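 The Consortium for Functional Glycomics database supplied 3228 glycan arrays, of which those lacking an available protein sequence were dropped. The binding signal, a within-array Z-score, was averaged across arrays of the same protein sequence and across linkers. Negative scores can be read as non-binding.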

[2] = molecular target: Fuc(a1-2)Gal(b1-4)Glc6S
In short: as §1

[3] = molecular target: Fuc(a1-2)Gal(b1-4)GlcNAc(b1-3)GalNAc
In short: as §1

[4] = molecular target: Fuc(a1-2)Gal(b1-4)[Fuc(a1-3)]GlcNAc(b1-2)[Fuc(a1-2)Gal(b1-4)[Fuc(a1-3)]GlcNAc(b1-4)]Man(a1-3)[Fuc(a1-2)Gal(b1-4)[Fuc(a1-3)]GlcNAc(b1-2)Man(a1-6)]Man(b1-4)GlcNAc(b1-4)GlcNAc
In short: as §1

[5] = molecular target: Fuc(a1-2)[Gal(a1-3)]Gal(b1-3)GlcNAc(b1-2)Man(a1-3)[Fuc(a1-2)[Gal(a1-3)]Gal(b1-3)GlcNAc(b1-2)Man(a1-6)]Man(b1-4)GlcNAc(b1-4)[Fuc(a1-6)]GlcNAc
In short: as §1

[6] = molecular target: Fuc(a1-2)[Gal(a1-3)]Gal(b1-3)GlcNAc(b1-6)GalNAc
In short: as §1

[7] = molecular target: Fuc(a1-2)[Gal(a1-3)]Gal(b1-4)GlcNAc(b1-2)Man(a1-3)[Fuc(a1-2)[Gal(a1-3)]Gal(b1-4)GlcNAc(b1-2)Man(a1-6)]Man(b1-4)GlcNAc(b1-4)[Fuc(a1-6)]GlcNAc
In short: as §1

[8] = molecular target: Fuc(a1-2)[Gal(a1-3)]Gal(b1-4)GlcNAc(b1-3)[Fuc(a1-2)[Gal(a1-3)]Gal(b1-4)GlcNAc(b1-6)]GalNAc
In short: as §1

[9] = molecular target: Fuc(a1-2)[Gal(a1-3)]Gal(b1-4)GlcNAc(b1-6)GalNAc
In short: as §1

[10] = molecular target: Fuc(a1-2)[GalNAc(a1-3)]Gal(b1-4)GlcNAc(b1-2)Man
In short: as §1

[11] = molecular target: Fuc(a1-2)[GalNAc(b1-3)]Gal
In short: as §1

[12] = molecular target: Fuc(a1-3)[Gal(b1-4)]Glc6S
In short: as §1

[13] = molecular target: Fuc(a1-3)[Gal(b1-4)]GlcNAc(b1-2)Man(a1-3)[Fuc(a1-3)[Gal(b1-4)]GlcNAc(b1-2)Man(a1-6)]Man(b1-4)GlcNAc(b1-4)GlcNAc
In short: as §1

[14] = molecular target: Gal(a1-3)Gal(b1-4)[Fuc(a1-3)]GlcNAc
In short: as §1

[15] = molecular target: Gal(b1-3)GlcNAc(b1-3)Gal(b1-4)Glc
In short: as §1

[16] = molecular target: Gal(b1-3)GlcNAc(b1-3)Gal(b1-4)GlcNAc(b1-2)[Gal(b1-3)GlcNAc(b1-3)Gal(b1-4)GlcNAc(b1-6)]Man(a1-6)[Gal(b1-3)GlcNAc(b1-3)Gal(b1-4)GlcNAc(b1-2)Man(a1-3)]Man(b1-4)GlcNAc(b1-4)[Fuc(a1-6)]GlcNAc
In short: as §1

[17] = molecular target: Gal(b1-4)GlcNAc(b1-3)Gal(b1-4)GlcNAc(b1-3)Gal(b1-4)GlcNAc(b1-3)Gal(b1-4)GlcNAc(b1-2)Man(a1-3)[Gal(b1-4)GlcNAc(b1-3)Gal(b1-4)GlcNAc(b1-3)Gal(b1-4)GlcNAc(b1-3)Gal(b1-4)GlcNAc(b1-2)Man(a1-6)]Man(b1-4)GlcNAc(b1-4)[Fuc(a1-6)]GlcNAc
In short: as §1

[18] = molecular target: Gal(b1-4)GlcNAc(b1-3)Gal(b1-4)GlcNAc(b1-6)[Gal(b1-3)]GalNAc
In short: as §1

[19] = molecular target: Gal3S(b1-3)GalNAc
In short: as §1

[20] = molecular target: GalNAc(a1-3)GalNAc(b1-3)Gal(a1-4)Gal(b1-4)Glc
In short: as §1

[21] = molecular target: GalNAc(b1-3)GalNAc
In short: as §1

[22] = molecular target: GlcNAc(a1-4)Gal(b1-3)GlcNAc
In short: as §1

[23] = molecular target: GlcNAc(a1-4)Gal(b1-4)GlcNAc(b1-3)Gal(b1-4)GlcNAc(b1-3)Gal(b1-4)GlcNAc
In short: as §1

[24] = molecular target: GlcNAc(b1-2)Gal(b1-3)GalNAc
In short: as §1

[25] = molecular target: GlcNAc(b1-2)Man(a1-3)[GlcNAc(b1-2)Man(a1-6)]Man(b1-4)GlcNAc(b1-4)[Fuc(a1-6)]GlcNAc
In short: as §1

[26] = molecular target: GlcNAc(b1-3)Gal(b1-4)GlcNAc(b1-3)Gal(b1-4)GlcNAc(b1-2)Man(a1-3)[GlcNAc(b1-3)Gal(b1-4)GlcNAc(b1-3)Gal(b1-4)GlcNAc(b1-2)Man(a1-6)]Man(b1-4)GlcNAc(b1-4)[Fuc(a1-6)]GlcNAc
In short: as §1

[27] = molecular target: GlcNAc(b1-3)Gal(b1-4)GlcNAc(b1-3)Gal(b1-4)GlcNAc(b1-2)[GlcNAc(b1-3)Gal(b1-4)GlcNAc(b1-3)Gal(b1-4)GlcNAc(b1-6)]Man(a1-6)[GlcNAc(b1-3)Gal(b1-4)GlcNAc(b1-3)Gal(b1-4)GlcNAc(b1-2)Man(a1-3)]Man(b1-4)GlcNAc(b1-4)[Fuc(a1-6)]GlcNAc
In short: as §1

[28] = molecular target: GlcNAc(b1-3)Gal(b1-4)GlcNAc(b1-3)Gal(b1-4)GlcNAc(b1-3)Gal(b1-4)GlcNAc(b1-2)Man(a1-3)[GlcNAc(b1-3)Gal(b1-4)GlcNAc(b1-3)Gal(b1-4)GlcNAc(b1-3)Gal(b1-4)GlcNAc(b1-2)Man(a1-6)]Man(b1-4)GlcNAc(b1-4)GlcNAc
In short: as §1

[29] = molecular target: GlcNAc(b1-3)Gal(b1-4)GlcNAc(b1-3)Gal(b1-4)GlcNAc(b1-3)Gal(b1-4)GlcNAc(b1-2)Man(a1-3)[GlcNAc(b1-3)Gal(b1-4)GlcNAc(b1-3)Gal(b1-4)GlcNAc(b1-3)Gal(b1-4)GlcNAc(b1-2)Man(a1-6)]Man(b1-4)GlcNAc(b1-4)[Fuc(a1-6)]GlcNAc
In short: as §1

[30] = molecular target: GlcNAc(b1-3)Gal(b1-4)GlcNAc(b1-3)Gal(b1-4)GlcNAc(b1-3)Gal(b1-4)GlcNAc(b1-2)[GlcNAc(b1-3)Gal(b1-4)GlcNAc(b1-3)Gal(b1-4)GlcNAc(b1-3)Gal(b1-4)GlcNAc(b1-6)]Man(a1-6)[GlcNAc(b1-3)Gal(b1-4)GlcNAc(b1-3)Gal(b1-4)GlcNAc(b1-3)Gal(b1-4)GlcNAc(b1-2)Man(a1-3)]Man(b1-4)GlcNAc(b1-4)[Fuc(a1-6)]GlcNAc
In short: as §1

B1: Jacalin (Artocarpus integrifolia) (protein)
chain: MAYSSLLSLSVLALLFSISSADTRKWFLANGINQNPIGIIEAAVGVSEDLLNLNGMEAKNDEQSGISQTVIVGPWGAKVSTSSNGKAFDDGAFTGIREINLSYNKETAIGDFQVVYDLNGSPYVGQNHKSFITGFTPVKISLDFPSEYIMEVSGYTGNVSGYVVVRSLTFKTNKKTYGPYGVTSGTPFNLPIENGLIVGFKGSIGYWLDYFSMYLSL
glycan array binding signal (z-score) [1]: 0.218 | glycan array binding signal (z-score) [2]: -0.249 | glycan array binding signal (z-score) [3]: 0.829 | glycan array binding signal (z-score) [4]: -0.131 | glycan array binding signal (z-score) [5]: -0.249 | glycan array binding signal (z-score) [6]: -0.265 | glycan array binding signal (z-score) [7]: -0.211 | glycan array binding signal (z-score) [8]: -0.332 | glycan array binding signal (z-score) [9]: -0.217 | glycan array binding signal (z-score) [10]: -0.29 | glycan array binding signal (z-score) [11]: 0.341 | glycan array binding signal (z-score) [12]: -0.23 | glycan array binding signal (z-score) [13]: -0.259 | glycan array binding signal (z-score) [14]: -0.268 | glycan array binding signal (z-score) [15]: -0.279 | glycan array binding signal (z-score) [16]: -0.084 | glycan array binding signal (z-score) [17]: 0.12 | glycan array binding signal (z-score) [18]: 0.001 | glycan array binding signal (z-score) [19]: 1.89 | glycan array binding signal (z-score) [20]: -0.256 | glycan array binding signal (z-score) [21]: 3.34 | glycan array binding signal (z-score) [22]: 0.435 | glycan array binding signal (z-score) [23]: 2.63 | glycan array binding signal (z-score) [24]: 2.21 | glycan array binding signal (z-score) [25]: 0.257 | glycan array binding signal (z-score) [26]: 2.52 | glycan array binding signal (z-score) [27]: 2.41 | glycan array binding signal (z-score) [28]: 3.65 | glycan array binding signal (z-score) [29]: 3.32 | glycan array binding signal (z-score) [30]: 4.09

Reference: the supplement of paper PMC8728848
